# CTSL1 counter – Fasciola hepatica cathepsin L1 inhibitors, primary screen, counter-screen for PFM18AAP inhibitor project, biochemical, QFRET, fluorogenic peptide substrate | AID 1906, 2009 | recombinant F. hepatica cathepsin L1, Z-Leu-Arg-MCA fluorescence | inhibition, % at 5.96 µM | 300,000 compounds, 0.49% hits;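 active = inhibition above the mean of all tested compounds plus 3 SD, set per screening campaign, cut at about 17% in these data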;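 also: 0% = plate median of test compound wells and 100% = 1 µM Z-Phe-Ala-diazomethylketone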
# PAFAH1B3 FP inh – PAFAH1B3 enzyme inhibitors, primary screen, biochemical, fluorescence polarization, human | inhibition, % at 3.39 µM | recombinant PAFAH1B3, FP-rhodamine probe | 340,000 compounds, 0.28% hits | Platelet-activating factor acetylhydrolase IB subunit alpha1 (Homo sapiens), Q15102;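 active = inhibition above the screen-wide average of all tested compounds plus 3 SD, cut at about 25% in these data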;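 also: 0% = enzyme with DMSO only and 100% = wells lacking PAFAH1B3 protein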
# PAFAH1B2 FP inh – PAFAH1B2 enzyme inhibitors, primary screen, biochemical, fluorescence polarization, human | Platelet-activating factor acetylhydrolase IB subunit alpha2 (Homo sapiens), P68402 | inhibition, % at 3.39 µM | recombinant PAFAH1B2, FP-rhodamine activity probe | AID 492953, 2010 | 340,000 compounds, 1.2% hits;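 active = inhibition above the mean of all tested compounds plus 3 SD, cut at about 24% in these data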;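 also: 0% = enzyme with DMSO and 100% = wells lacking PAFAH1B2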
# PP5 primary – PP5 phosphatase inhibitors, primary screen, biochemical, fluorescence. purified PP5c, OMFP substrate fluorescence. 320,000 compounds, 0.18% hits. AID 1987, 2009. inhibition, % at 6.7 µM. Serine/threonine-protein phosphatase 5 (Homo sapiens), P53041;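 active = inhibition above the campaign's mean inhibition across all tested compounds plus 3 SD, cut at about 9.5% in these data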;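 also: 0% = DMSO only and 100% = 100 µM cantharidin control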
# pPAFAH FP inh – pPAFAH enzyme inhibitors, primary screen, biochemical, fluorescence polarization, human; 330,000 compounds, 1.5% hits; Platelet-activating factor acetylhydrolase (Homo sapiens), Q13093; recombinant pPAFAH, FP-rhodamine probe fluorescence polarization; inhibition, % at 3.39 µM;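 active = inhibition above the mean inhibition across the screen plus 3 SD, cut at about 25% in these data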;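 also: inhibitors block binding of the rhodamine activity-based probe so polarization drops; 0% = enzyme with DMSO and 100% = wells lacking pPAFAH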
# Target sequence (Q13093 whole entry, looked up): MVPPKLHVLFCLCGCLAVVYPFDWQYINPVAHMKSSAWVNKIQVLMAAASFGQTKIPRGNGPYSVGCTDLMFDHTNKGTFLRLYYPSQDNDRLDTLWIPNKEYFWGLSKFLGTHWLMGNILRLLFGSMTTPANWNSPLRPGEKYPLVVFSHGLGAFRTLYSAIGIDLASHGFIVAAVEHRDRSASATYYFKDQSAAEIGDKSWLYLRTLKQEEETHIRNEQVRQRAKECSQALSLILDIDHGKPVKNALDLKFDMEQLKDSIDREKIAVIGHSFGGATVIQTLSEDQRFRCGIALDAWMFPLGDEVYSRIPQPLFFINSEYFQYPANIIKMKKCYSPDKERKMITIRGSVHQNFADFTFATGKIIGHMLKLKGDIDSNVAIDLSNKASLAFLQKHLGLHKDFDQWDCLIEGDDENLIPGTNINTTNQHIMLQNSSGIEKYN
# PAFAH2 inh – PAFAH2 enzyme inhibitors, primary screen, biochemical, fluorescence polarization, human; recombinant PAFAH2, FP-rhodamine activity probe; 340,000 compounds, 0.99% hits; AID 492956, 2010; inhibition, % at 3.39 µM; Platelet-activating factor acetylhydrolase 2, cytoplasmic (Homo sapiens), Q99487;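 active = inhibition above the mean over all tested compounds plus 3 SD, cut at about 30% in these data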;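 also: inhibitors block probe labeling of enzyme so polarization drops; 0% = enzyme with DMSO and 100% = wells lacking PAFAH2 protein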
# * hit, by the source's call; x = not tested or not shown. An excerpt weighted towards active compounds, which were near 3% of everything screened.
SMILES,CTSL1 counter,PAFAH1B3 FP inh,PAFAH1B2 FP inh,PP5 primary,pPAFAH FP inh,PAFAH2 inh
CCC(C)NS(=O)(=O)c1ccc(NC(=O)C(Sc2ccccc2)c2ccccc2)cc1 (configuration not stated),2,-45,-26,4,-24,-70
O=C1NCCCC2c3cc(O)c4ccccc4c3OC12N1CCCCC1 (configuration not stated),29*,x,x,4,18,x
COC(=O)c1sc(NC(=S)NNC(=O)c2c(Br)c(C)nn2C)c(C(=O)OC)c1C,4,13,7,2,20,30*
CCCCc1ccc(NC(=S)N2CCCC2)cc1,x,7,2,x,x,5
Nc1ncnc2c(C3OC(CO)C(O)C3O)c[nH]c12 (configuration not stated),x,6,2,x,x,0
Cc1c(O)cc2c(c1O)C(=O)CC(c1ccc(O)cc1)O2 (configuration not stated),0,15,4,3,32*,5
Cc1ccc(CS(=O)(=O)CCC(=O)NCCc2ccccc2)cc1,0,1,7,2,25*,3
COc1cccc(-c2nc(NCc3ccco3)c3ccccc3n2)c1O,-3,14,4,-1,7,15
O=c1c(N2CCOCC2)coc2ccccc12,-4,4,-5,2,5,-10
Cc1nnc(-c2cccc(Br)c2)c2cn(-c3cccc(Br)c3)nc12,2,-6,-3,1,32*,2
COc1ccc(OC)c(S(=O)(=O)NC2CC(=O)N(c3cccc(F)c3)C2)c1 (configuration not stated),0,1,3,2,2,2
O=C(NCCN1CCOCC1)c1ccc2c(c1)N(Cc1ccccc1F)C(=O)CS2,27*,-1,4,2,2,-9
CCOc1ccc(S(=O)(=O)Nc2cccc(C(=O)NCC3CCCO3)c2)cc1 (configuration not stated),-3,1,2,0,-1,7
COc1ccc(CN2CCc3c([nH]c4ccccc34)C2)c(OC)c1C,1,0,-3,0,5,-2
CC(C)(C)[C@H]1COC(=O)[C@@H](Cc2ccc(F)cc2)CC/C=C/C[C@@H](CC(=O)N[C@H](CO)Cc2ccccc2)C(=O)N1,x,4,31*,x,7,4
CCN(C(=O)COC(=O)c1ccc(Cl)cc1N)C1CCCCC1,-8,7,4,-1,4,1
COC(=O)c1ccccc1S(=O)(=O)C(C)(C)C,-2,7,0,-4,2,-1
O=c1[nH][nH]c(-c2ccccc2)c1-c1ccccc1,x,12,25*,x,x,3
CSc1ccc(S(=O)(=O)NC(C)c2ccccc2)cc1 (configuration not stated),2,x,x,2,4,x
O=C(CC1SC(=O)N(c2ccccc2)C1=O)Nc1ccc(Br)cc1 (configuration not stated),7,x,x,0,32*,x
O=C(N/N=C/c1ccncc1)c1cc([N+](=O)[O-])cc([N+](=O)[O-])c1O,2,15,3,-1,32*,-5
Cc1ccc(O)c(N=Cc2cc(Cc3ccccc3)cc([N+](=O)[O-])c2O)c1,x,11,34*,x,x,22
CC(=O)Nc1ccc(NC(=O)COC(=O)c2ccccc2SCC(=O)N2CCCC2)cc1,-12,7,4,-1,0,10
CCOc1ccc(N=C2NC(=O)C(CC(=O)Nc3ccccc3)S2)cc1 (configuration not stated),19*,8,3,-2,-3,13
COc1ccc(CCN2C(=O)CSC2c2ccc(F)cc2)cc1 (configuration not stated),2,1,26*,-1,-2,-6
SMILES,CTSL1 counter,PAFAH1B3 FP inh,PAFAH1B2 FP inh,PP5 primary,pPAFAH FP inh,PAFAH2 inh
COc1ccccc1NS(=O)(=O)c1cccc(-n2c(O)c(C=Nc3ccccc3C(=O)O)c3ccccc3c2=O)c1,7,6,7,4,30*,83*
O=C1C=C(Nc2ccccc2O)c2ccccc2C1=O,22*,3,-9,4,19,-13
CCOC(=O)[C@@H]1[C@H]2COc3ccccc3[C@H]2N2C(=O)N(c3ccc(OC)cc3)C(=O)[C@]12C,-1,7,0,0,2,7
COc1ccc(NC(=O)CN2C(=O)C(C)Oc3ccccc32)cc1OC (configuration not stated),3,11,-2,-2,5,3
Cc1ccc(Oc2coc3cc(OC(=O)c4cccs4)ccc3c2=O)cc1,-1,-3,7,2,4,-8
CCN(CC(=O)NCc1ccc(Cl)cc1)C(=O)/C=C/c1ccccc1,-1,6,27*,3,6,2
Cc1ccc(CCNC(=O)C2CCC(=O)N2C(C)C)cc1 (configuration not stated),-1,3,11,0,7,1
O=C(C[C@@H]1C/C=C\C[C@@H](Cc2ccc(F)cc2)C(=O)OCCNC1=O)N[C@H](CO)Cc1ccccc1,x,7,27*,x,3,9
O=C(CC(O)(CC(=O)OCc1ccccc1)C(=O)OCc1ccccc1)OCc1ccccc1,x,9,2,x,x,0
O=S(=O)(/C=C/C=C/S(=O)(=O)c1ccccc1)c1ccccc1,x,-1,1,x,x,4
CCOc1ccc(NS(=O)(=O)c2ccc(C(=O)N(C)CC(=O)Nc3cccc(OC)c3)cc2)cc1,x,8,5,x,x,-1
COc1ccc(NS(=O)(=O)c2ccc(Cl)c(NC(=O)c3cccnc3Cl)c2)cc1,-1,0,2,1,30*,5
CCOCCCNC(=O)c1ccc(CS(=O)(=O)Cc2cccc(C)c2)o1,2,4,-2,-1,0,-3
O=C(NC(Nc1nc2ccc([N+](=O)[O-])cc2s1)(C(F)(F)F)C(F)(F)F)c1cccnc1,8,10,5,0,7,-3
O=C(O)c1cc([N+](=O)[O-])ccc1NCCCc1ccccc1,5,3,50*,0,27*,14
O=C(Nc1ccc(C(F)(F)F)cc1)C1CCN(S(=O)(=O)c2ccc(N3CCCC3=O)cc2)CC1,2,0,2,2,-4,-2
COc1ccc(OC)c(-n2c(N)c(C(=O)NCC3CCCO3)c3nc4ccccc4nc32)c1 (configuration not stated),x,5,7,x,x,5
COc1ccccc1CNC(=O)COC(=O)COc1ccccc1Cc1ccccc1,17*,-1,8,3,2,9
O=C(COC(=O)c1ccc([N+](=O)[O-])s1)NCc1ccccc1,57*,16,11,3,23,11

# Compound activity as filed in PubChem BioAssay.
